High-throughput results from PubChem BioAssay.
S1P4 agonist – agonists of human S1P4 receptor. O95977. S1P4-expressing cell line, agonist reporter assay. activation, % at 4.98 µM. hit rate 0.35% among 220,000; in the data active means activation above about 11%;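 further: 0% = DMSO vehicle and 100% = reference agonist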
Target sequence (O95977 whole entry, looked up): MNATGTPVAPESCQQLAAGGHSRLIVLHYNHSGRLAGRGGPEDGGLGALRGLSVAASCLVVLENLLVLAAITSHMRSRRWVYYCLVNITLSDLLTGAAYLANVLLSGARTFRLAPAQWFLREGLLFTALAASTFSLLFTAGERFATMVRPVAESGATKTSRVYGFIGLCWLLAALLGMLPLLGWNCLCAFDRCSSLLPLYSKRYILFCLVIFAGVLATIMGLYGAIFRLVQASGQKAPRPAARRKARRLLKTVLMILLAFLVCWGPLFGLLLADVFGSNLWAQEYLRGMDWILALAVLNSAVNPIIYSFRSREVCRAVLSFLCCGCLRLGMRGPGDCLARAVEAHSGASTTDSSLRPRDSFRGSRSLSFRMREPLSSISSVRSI
EP2 modulator – modulators of human EP2 prostaglandin E2 receptor; P43116; EP2-expressing cells, cAMP HTRF FRET, PGE2 co-stimulation; induction, % at 25 µM; hit rate 0.83% among 260,000; AID 940;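 active means compounds whose cAMP rise, as percent of the full-agonist control response, exceeds 60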;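 further: rat C6 glioma line stably carrying human EP2 under a CMV promoter; the protocol text gives 20 µM as final concentration; 100% = response of wells given 1 µM PGE2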
S1P3 antag-1 – S1P3 (human) receptor antagonism | AID 485 | hit rate 0.27% among 170,000 | Q99500 | inhibition, % at 4.98 µM | CHO S1P3 NFAT-BLA reporter, FRET fluorescence, antagonist mode;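 active means inhibition above the plate cutoff, the mean inhibition of test wells on that plate plus 3 SD, cut at about 28% in these data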;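 further: cells challenged with S1P at its EC80 of 0.8 µM; blue over green emission ratio from cleaved BLA substrate after 4 h stimulation; 0% = S1P-stimulated wells and 100% = unstimulated DMSO-only wells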
S1P4 antag – human S1P4 receptor antagonism; S1P4-expressing cells, antagonist mode, reporter read-out; inhibition, % at 4.98 µM; hit rate 0.26% among 220,000; in the data active means inhibition above about 29%;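 further: 0% = wells stimulated with agonist and 100% = vehicle wells without agonist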
EP2 antag – blocks the human prostaglandin E2 receptor EP2; P43116; C6 glioma cells expressing human EP2, cAMP TR-FRET; cells stimulated with saturating PGE2; inhibition, % at 25 µM; hit rate 0.52% among 260,000; AID 1422;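 active means percent inhibition above 40 after rounding to a whole number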;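 further: rat C6 glioma host cells with rolipram phosphodiesterase inhibitor present; the protocol text gives 20 µM as final concentration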
S1P3 antag-2 – confirmation of human S1P3 receptor antagonists; shares compounds with S1P3 antag-1; CHO S1P3 NFAT-BLA reporter, FRET, antagonist mode; inhibition, % at 4.98 µM; hit rate 30% among 240; AID 1429;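 active means inhibition above the hit threshold that was computed for the earlier primary screen, cut at about 30% in these data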;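 further: 0% = S1P-stimulated wells and 100% = unstimulated DMSO-only wells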
An asterisk follows results filed as active. A selection: hits, their analogues and other compounds. The true share with any hit is near 2%.

For Brc1ccc(-c2nc3ccccc3s2)s1 the results were S1P4 agonist -1, EP2 modulator -46, S1P3 antag-1 15, S1P4 antag 1 and EP2 antag 124*.
Screening CC(C)c1cc(C(=O)NCc2noc(-c3ccccc3)n2)n(C)n1 returned EP2 modulator -49 and EP2 antag 8.
For CCC(=O)Nc1cccc(NC(=O)c2ccc([N+](=O)[O-])o2)c1 the results were EP2 modulator -101 and EP2 antag 98*.
`Cc1ccc(Oc2ccc(C=O)cn2)cc1` gave S1P4 agonist -1, EP2 modulator 9, S1P3 antag-1 34*, S1P4 antag -19, EP2 antag -1 and S1P3 antag-2 -19.
For C=CCn1c(=NC(=O)c2ccco2)sc2cc(C(=O)OC)ccc21 the results were S1P4 agonist 0, EP2 modulator 11, S1P3 antag-1 -20, S1P4 antag -2 and EP2 antag 5.
Screening NC(=O)C(F)(F)C12OC3C4C5CC(C6C5C3C61)C42 (centres undefined) returned S1P4 agonist -1, EP2 modulator 3, S1P3 antag-1 -4, S1P4 antag -33 and EP2 antag 106*.
`COC(=O)NC1SC(C)=NC1(O)c1ccccc1` (centres undefined) gave EP2 modulator 2 and EP2 antag 17.
Screening FC(F)(F)c1cccc(NC(=S)NC(c2ccccc2)c2ccccc2)c1 returned S1P4 agonist 4, EP2 modulator 15, S1P3 antag-1 45*, S1P4 antag 5, EP2 antag 4 and S1P3 antag-2 49*.
For O=C(Nc1ccc2cn[nH]c2c1)c1c(Cl)cccc1Cl the results were S1P4 agonist -1, EP2 modulator 1, S1P3 antag-1 4, S1P4 antag -13 and EP2 antag 8.
`CCC(C(=O)Nc1ccc(C)cc1)c1ccccc1` (centres undefined) gave S1P4 agonist 0, EP2 modulator 1, S1P3 antag-1 27, S1P4 antag 2 and EP2 antag 6.
For CCOc1ccc(-n2c(=S)sc3c(=O)[nH]c(SCC(=O)N4CCC(C)CC4)nc32)cc1 the results were S1P4 agonist -3, EP2 modulator 62*, S1P4 antag -1 and EP2 antag -2.
Screening CC(C)(C)c1ccc(CNc2ccc([N+](=O)[O-])cn2)cc1 returned S1P4 agonist -2, EP2 modulator 4, S1P3 antag-1 30*, S1P4 antag -12, EP2 antag 5 and S1P3 antag-2 15.
Screening CC(C)OC(=O)CSc1nc(C(C)C)nc2ccccc12 returned S1P4 agonist 1, EP2 modulator 48, S1P3 antag-1 -10, S1P4 antag -26 and EP2 antag 15.
CC1CCCN(CC(O)c2ccc3c(c2)CCCN3C(=O)c2cccc(F)c2)C1 (centres undefined) was read as EP2 modulator -9 and EP2 antag 13.
For COc1ccccc1CN(Cc1cccc(C)n1)CC1CCCO1 (centres undefined) the results were EP2 modulator 18 and EP2 antag 5.
For COc1cc(C2C(C#N)=C(N)Oc3cc4c(cc32)OCO4)cc(OC)c1OC (centres undefined) the results were S1P4 agonist -4, EP2 modulator 33, S1P3 antag-1 17, S1P4 antag 18 and EP2 antag 0.
For Cc1[nH]c(=O)[nH]c(=O)c1Cc1cccc2ccccc12 the results were S1P4 agonist 1, EP2 modulator -6, S1P3 antag-1 -7, S1P4 antag -29 and EP2 antag 10.
Screening Cc1cc(C(=O)OC(C(=O)Nc2ccc(C)c(Cl)c2)c2ccccc2)c(C)o1 (centres undefined) returned S1P4 agonist 0, EP2 modulator 23, S1P3 antag-1 53*, S1P4 antag 1, EP2 antag 3 and S1P3 antag-2 40*.
`Cc1ccc(NC(=O)C(c2ccccc2)C2CCCC2)cc1` (centres undefined) gave S1P4 agonist 4, EP2 modulator 3, S1P3 antag-1 60*, S1P4 antag -6, EP2 antag 5 and S1P3 antag-2 70*.
`Cc1ccc(S(=O)(=O)NCCc2nnc3ccc(SCC(=O)Nc4nc5ccccc5s4)nn23)cc1` gave S1P4 agonist -1, EP2 modulator 10, S1P3 antag-1 28*, S1P4 antag -9, EP2 antag 6 and S1P3 antag-2 -5.
For N#Cc1c(NC(=O)/C=C/c2ccco2)sc2c1CCCC2 the results were S1P4 agonist 2, EP2 modulator 1, S1P3 antag-1 29*, S1P4 antag 2, EP2 antag 10 and S1P3 antag-2 29*.
`CC(C)(C)c1cc(C(=O)Nc2ccc(F)cc2)n(Cc2ccc(F)cc2)n1` gave S1P4 agonist 0, EP2 modulator -3, S1P3 antag-1 30*, S1P4 antag 11, EP2 antag 11 and S1P3 antag-2 24.
For O=C(c1cc(Cl)cc(Cl)c1)N1CCCC1 the results were EP2 modulator 10 and EP2 antag 10.
Clc1ccccc1C1CC(c2ccccc2)=Nc2ccccc2N1 (centres undefined) was read as S1P4 agonist 1, EP2 modulator 62*, S1P3 antag-1 7, S1P4 antag 11 and EP2 antag 7.
`O=C(CSc1nnnn1-c1cccnc1)N1c2ccccc2CCc2ccccc21` gave EP2 modulator 1 and EP2 antag 8.
`Cc1ccc(S(=O)(=O)/N=C2/C=C(Sc3ncn[nH]3)C(=O)c3ccccc32)c(C)c1` gave S1P4 agonist 2, EP2 modulator -61, S1P3 antag-1 -4, S1P4 antag -25 and EP2 antag 54*.
For CNc1nc2cc([N+](=O)[O-])c([N+](=O)[O-])cc2nc1NC the results were S1P4 agonist -2, EP2 modulator -15, S1P3 antag-1 54*, S1P4 antag -6, EP2 antag 13 and S1P3 antag-2 34*.
`CC(=O)N(Cc1cccs1)Cc1cc2cc(C)cc(C)c2[nH]c1=O` gave EP2 modulator -2 and EP2 antag 12.
`CCCOc1ccc(/C(O)=C2/C(=O)C(=O)N(CCN(CC)CC)C2c2ccncc2)cc1` (centres undefined) gave S1P3 antag-1 -1.
Screening Clc1ccccc1C1=CC(c2ccco2)n2ncnc2N1 (centres undefined) returned S1P4 agonist 0, EP2 modulator -21, S1P3 antag-1 32*, S1P4 antag 0, EP2 antag 8 and S1P3 antag-2 7.
